target: Large ribosomal subunit protein uL5 (UniProt P62399)

Listed as a hit, yes:
Large ribosomal subunit protein bL27, P0A7L8
Small ribosomal subunit protein uS19, P0A7U3
Large ribosomal subunit protein bL31, P0A7M9

target: Small ribosomal subunit protein bS1 (UniProt P0AG67)

Listed as a hit, yes:
Small ribosomal subunit protein uS10, P0A7R5
Small ribosomal subunit protein uS7, P02359
Small ribosomal subunit protein uS9, P0A7X3
Small ribosomal subunit protein uS11, P0A7R9
